The panel holds about 83,000 compounds, 20% with a hit somewhere; the sample as a whole holds those more often.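 Note: values are percent growth. 100 is the growth of untreated cells, values between 100 and 0 indicate rising inhibition; between -100 and 0 indicates cell death.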 Values without a mark were called inactive. Calls of active or inactive are those of the source. Rule for the calls: active = growth percent below 10; inactive = the rest.

Among the test systems are NCI-H23 lung; NCI-H226 lung; NCI-H322M lung; HOP-62 NSCLC; NCI-H460 lung; HOP-92 NSCLC; NCI-H522 lung; A549/ATCC NSCLC; 786-0 renal; COLO 205 colon.
Assay in all cases: NCI-60 one-dose screen, 48 h (100 = growth as untreated, 0 = no growth, -100 = all killed)
Common to all, as to details: 10 µM unless noted

For the compound `COc1c(B(O)O)cccc1-c1cc(C)c2c(ccc3[nH]ncc32)n1`, the growth in the assay with NCI-H23 lung is 78.4%; with NCI-H226 lung it was 89.7%; in the assay on NCI-H322M lung, 74.3%; with HOP-62 NSCLC, 46.3%; with NCI-H460 lung it was 71%; in the assay on HOP-92 NSCLC it was 41.8%. Also, the growth was 62.6% with NCI-H522 lung, 75.1% with A549/ATCC NSCLC, 40.9% with 786-0 renal and 93.3% with COLO 205 colon.

Turning to `CCCCCCCCCCC(CN(CC)CC)C(O)c1ccccc1` (stereo not given), the growth is 38% with NCI-H23 lung; 15.4% with NCI-H226 lung; 80.3% with NCI-H322M lung; 53.4% in the assay on HOP-62 NSCLC; 21.7% in the assay with NCI-H460 lung; -1.6% (active) in the assay with HOP-92 NSCLC. Besides, the growth with NCI-H522 lung is -14.4% (active); in the assay with A549/ATCC NSCLC, 54.7%; in the assay on 786-0 renal, 49.1%; in the assay on COLO 205 colon it was -42.6% (active).

As to `COc1ccc(/C=N\Nc2nc(SCCC(C)C)nc(-c3ccc(OC)cc3)c2C#N)cc1`, the growth in the assay on NCI-H23 lung is 72.1%; in the assay on NCI-H226 lung, 88.9%; in the assay on NCI-H322M lung it was 80.8%; in the assay on HOP-62 NSCLC, 18.4%; with NCI-H460 lung it was 13.9%; in the assay on HOP-92 NSCLC, 63.2%. For the same compound, the growth with NCI-H522 lung was 60.5%; in the assay on A549/ATCC NSCLC, 70.9%; in the assay with 786-0 renal, -2.8% (active); in the assay on COLO 205 colon, 68%.

Take `NS(=O)(=O)c1ccc(N=Nc2c(O)n(Cc3ccccc3)c3ccc(Cl)cc23)cc1`: the growth with NCI-H23 lung was 91.2%; with NCI-H226 lung, 34.1%; in the assay on NCI-H322M lung, 84%; with HOP-62 NSCLC, 64.3%; in the assay with NCI-H460 lung, 64.9%; in the assay with HOP-92 NSCLC, 97.8%. The growth was 69.1% in the assay on NCI-H522 lung, 82.9% in the assay on A549/ATCC NSCLC, 48% in the assay with 786-0 renal and 94.3% with COLO 205 colon.

As for `COc1ccc(-c2nc3cc(C(=O)NCc4ccccc4)ccc3n2C2CCCCC2)cc1`, the growth with NCI-H23 lung is 99.6%; in the assay on NCI-H226 lung it was 102%; with NCI-H322M lung it was 81%; with HOP-62 NSCLC, 90.1%; in the assay with NCI-H460 lung it was 72.2%; in the assay on HOP-92 NSCLC it was 92.8%. Besides, the growth was 76.8% in the assay on NCI-H522 lung, 74% with A549/ATCC NSCLC, 70.8% in the assay on 786-0 renal and 64.7% in the assay with COLO 205 colon.

With `O=C(Nc1ccccc1O)c1ccc(CNC(=O)c2sccc2Nc2ccnc(C(F)(F)F)c2)cc1`, the growth in the assay on NCI-H23 lung was 51.7%; with NCI-H226 lung, 54.8%; with NCI-H322M lung it was 51%; with HOP-62 NSCLC, 65.6%; with NCI-H460 lung, 42%; in the assay with HOP-92 NSCLC, 20.9%. Further, the growth in the assay on NCI-H522 lung is 7.48% (active); in the assay with A549/ATCC NSCLC, 66.5%; in the assay with 786-0 renal, 60.4%; in the assay with COLO 205 colon, 73.3%.

As to `CN(C)CC1CCC(CN(C)C)C1=O` (stereo not given), the growth is 114% in the assay on NCI-H23 lung; 101% in the assay on NCI-H226 lung; 110% in the assay on NCI-H322M lung; 106% with HOP-62 NSCLC; 111% with NCI-H460 lung; 100% in the assay on HOP-92 NSCLC. The growth in the assay with NCI-H522 lung is 95.3%; in the assay with A549/ATCC NSCLC, 110%; with 786-0 renal, 102%; with COLO 205 colon, 103%.

`C=C1C(=O)O[C@H]2[C@H]1CC/C(COC(=O)/C=C\C(=O)NCc1ccc(Cn3c(=O)sn(CCI)c3=O)cc1)=C\CC[C@@]1(C)O[C@@H]21`: the growth in the assay with NCI-H23 lung is 84.1%; in the assay with NCI-H226 lung it was 83%; in the assay on NCI-H322M lung it was 86.6%; in the assay on HOP-62 NSCLC, 130%; with NCI-H460 lung it was 91.9%; in the assay on HOP-92 NSCLC, 46%. Besides, the growth is -84% (active) in the assay on NCI-H522 lung, 98.1% with A549/ATCC NSCLC, 37.4% in the assay with 786-0 renal and -32.8% (active) in the assay on COLO 205 colon.

In the case of `COC(=O)c1c(C)nc(C)c2c1C(=O)C(Br)=C(NCc1ccccc1)C2=O`, the growth in the assay with NCI-H23 lung is 5.25% (active); in the assay with NCI-H226 lung, 71%; in the assay with NCI-H322M lung it was 31.4%; with HOP-62 NSCLC, 87.1%; in the assay on NCI-H460 lung, 11.7%; with HOP-92 NSCLC it was 86.9%. The growth was 22% in the assay with NCI-H522 lung, 18.2% in the assay on A549/ATCC NSCLC, 51.6% in the assay with 786-0 renal and -11.8% (active) with COLO 205 colon.

With `CC(C)c1ccc(Cc2cnc(NC(=O)c3cc(Br)cs3)s2)cc1`, the growth in the assay on NCI-H23 lung was 47.6%; in the assay with NCI-H226 lung, 24.5%; in the assay on NCI-H322M lung, 45.6%; in the assay on HOP-62 NSCLC it was 35.8%; in the assay with NCI-H460 lung, 13.6%; in the assay on HOP-92 NSCLC, 35.7%. In addition, the growth with NCI-H522 lung is -1.16% (active); in the assay with A549/ATCC NSCLC, 31.4%; with 786-0 renal it was 31.3%; with COLO 205 colon it was 15.4%.

On to `CS(=O)(=O)c1ccc(-c2cnn3ccc(-c4cccc(S(=O)(=O)C5CC5)c4)nc23)cc1`, for which the growth in the assay on NCI-H23 lung is 56.8%; with NCI-H226 lung it was 60.5%; with NCI-H322M lung it was 57.9%; in the assay with HOP-62 NSCLC, 48.7%; in the assay with NCI-H460 lung it was 43.7%; in the assay on HOP-92 NSCLC, 41.9%. The growth with NCI-H522 lung is 31.5%; with A549/ATCC NSCLC, 45%; in the assay with 786-0 renal it was 61.3%; in the assay on COLO 205 colon, 64.3%.

With `Cc1cn(-c2cc(NC(=O)c3cccc(C#Cc4cccc5[nH]nc(N)c45)c3)cc(C(F)(F)F)c2)cn1`, the growth is 37.1% in the assay on NCI-H23 lung; 22.1% with NCI-H226 lung; 66% in the assay on NCI-H322M lung; 55.5% in the assay with HOP-62 NSCLC; 30.5% in the assay with NCI-H460 lung; -16.6% (active) in the assay on HOP-92 NSCLC. Besides, the growth was 39.9% with NCI-H522 lung, 45.4% in the assay on A549/ATCC NSCLC, 26.5% with 786-0 renal and 18.6% in the assay with COLO 205 colon.

In the case of `COC1=CC(c2ccc[nH]2)=N/C1=C\c1[nH]c(C)c(CC(=O)NCc2ccccc2)c1C`, the growth in the assay with NCI-H23 lung is 23.9%; with NCI-H226 lung, 28.8%; in the assay with NCI-H322M lung it was 42.7%; in the assay on HOP-62 NSCLC it was 20.6%; with NCI-H460 lung it was 10.9%; in the assay on HOP-92 NSCLC, -7.96% (active). The growth in the assay on NCI-H522 lung is 17%; with A549/ATCC NSCLC, 18.1%; with 786-0 renal it was -42.7% (active); with COLO 205 colon, 1.08% (active).

These data come from PubChem BioAssay (NCI).
